Results filed as inconclusive are left out. Active and inactive are the calls of the source.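 How the source made its calls, unless noted: active means percent response above 42, roughly 3 SD of non-fluorescent test compounds; inactive means the rest.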
Assays:
[1] = yeast TOR pathway RPL19A-GFP modulators, primary screen, cell-based, S. cerevisiae, multiplex flow cytometry (AID 1862; in the data active means percent of DMSO control GFP below about 86%;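 further: lower values mimic rapamycin by blocking the RPL19A rise seen in DMSO cells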); settings: S. cerevisiae RPL19A-GFP strain, flow cytometry fluorescence, 3 h; at 10 µM; stronger effect = lower value
[2] = modulators of MEP2-GFP levels in yeast, primary screen, S. cerevisiae, multiplex flow cytometry (AID 1867;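 active means GFP response, as percent of the DMSO control, above the screen-wide mean plus 3 SD, about 139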;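 further: median GFP channel fluorescence of barcode-gated MEP2-GFP cells measured by flow cytometry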); settings: S. cerevisiae MEP2-GFP strain, 3 h, at 10 µM, stronger effect = higher value, 100% means same as DMSO wells
[3] = modulators of CIT2-GFP expression in yeast, primary screen, S. cerevisiae, GFP fusion, multiplex flow cytometry (AID 1870;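 active means percent response above a set limit, the screen-wide mean plus 3 SD, cut at about 130% in these data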;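 further: barcoded CIT2-GFP strain pooled with four other GFP strains with rapamycin as positive control; median GFP fluorescence per well over plate mean of DMSO wells so 100% = DMSO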); settings: 3 h, at 10 µM, stronger effect = higher value
[4] = modulators of LAP4-GFP expression in yeast, primary screen, S. cerevisiae, multiplex flow cytometry (AID 1873;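 active means GFP signal, as percent of the solvent control, above the screen mean plus 3 SD, about 149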); settings: 3 h, at 10 µM, stronger effect = higher value
[5] = modulators of AGP1-GFP expression in yeast TOR pathway, primary screen, cell-based, multiplex flow cytometry, S. cerevisiae (AID 1887;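 active means GFP signal above the screen-wide mean plus 3 SD, that is over about 124.5% of the solvent control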;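 further: AGP1-GFP fusion strain of S. cerevisiae within a five-strain barcoded multiplex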); settings: 3 h, at 10 µM, stronger effect = higher value
[6] = inhibitors of CD8+ T cell-vesicle binding, pilot screen, LFA-1/ICAM-1 modulator project, MLPCN validation set, flow cytometry (AID 2523;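 active means response below a set limit, under 55% cells CD8-positive and vesicle-bound, and CD8 cells' 90th-percentile brightness under 279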;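 on vesicle binding response: mean PE anti-B7-1 fluorescence of CD8+ cells relative to row control; 100% = QL9-loaded vesicles with DMSO vehicle in the same plate row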); settings: 2C mouse CD8+ T cells, at 7 µM, stronger effect = lower value; double positive events: measured here: CD8+/vesicle+ event percentage
[7] = target: Integrin beta-1 (Homo sapiens) + Integrin alpha-4 (Homo sapiens) (UniProt P13612+P05556); assay: inhibition of HUTS-21 binding to VLA-4, pilot screen, VLA-4 allosteric modulator project, U937 cells, HUTS-21 mAb, flow cytometry, validation set (AID 2674;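 active means inhibition above 50%, about 3 SD of the validation set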;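 further: antibody binding induced by the VLA-4 ligand LDV present at three times its Kd; 0% = LDV ligand with antibody and no compound and 100% = antibody without LDV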); settings: HUTS-21 LIBS mAb binding, at 6.7 µM, stronger effect = higher value, binding induced by LDV ligand
[8] = superoxide lowering in aged yeast cells, pilot screen, validation compound set (AID 2706;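 active means superoxide response below 65% of plate, a cut near 3 SD across the whole screen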;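 further: yeast exposed to compound for one week at 30 degrees C before staining; 100% = mean of all compound wells on the same plate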); settings: S. cerevisiae aging, superoxide DHE fluorescence; at 10 µM; stronger effect = lower value
[9] = target: Beta-adrenergic receptor kinase 1 (Homo sapiens) (UniProt P25098); assay: GRK2 binders displacing RNA aptamer, biochemical, validation, human GRK2, bead flow cytometry (AID 488806;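 active means aptamer binding inhibition above 30%, about 3 SD of noise from non-fluorescent compounds; inactive means inhibition at or below 30%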); settings: bead-bound GRK2, FAM-aptamer displacement, at 10 µM, stronger effect = higher value
[10] = target: Beta-2 adrenergic receptor (Homo sapiens) (UniProt P07550); assay: beta2AR agonists driving receptor internalization, pilot screen, cell-based, FAP fluorogen, flow cytometry, validation set (AID 504459); settings: Am2.2-beta2AR cells, FAP surface receptor flow cytometry; at 10 µM; stronger effect = higher value;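 further: agonist-driven loss of surface beta2AR via internalization measured by FAP dye flow cytometry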
[11] = target: AP-2 complex subunit beta (Homo sapiens) (UniProt P63010); assay: inhibitors of arrestin peptide binding to AP2, pilot screen, biochemical, validation set, GST-AP2 beads, flow cytometry (AID 504541;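 active means inhibition above 54%, about 3 SD of non-fluorescent compounds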;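 further: AP2 carries R879A mutation and is captured from E. coli lysate; bead-bound FITC arrestin peptide fluorescence measuring arrestin peptide binding to AP2; 0% = DMSO wells and 100% = excess unlabeled arrestin peptide control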); settings: FITC arrestin peptide, at 10 µM, stronger effect = higher value, AP2 beta2 appendage fragment, R879A mutant
[12] = yeast V-ATPase proton transport modulators, S. cerevisiae, pHLuorin, HTS validation (AID 504600; in the data active means response above about 15%;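 further: plate controls were DMSO for no effect and reference compound for full effect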); settings: S. cerevisiae pHLuorin cytosolic pH, at 10 µM, stronger effect = higher value
[13] = system: anti-desmoglein-3 scFv antibody binding to human DSG3; assay: inhibitors of anti-DSG3 scFv binding to DSG3, pilot screen, biochemical, validation compound set, bead-based, flow cytometry (AID 588368;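 active means binding below the plate cutoff, the plate median minus 3 SD, with a reading above zero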;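 further: signal is the median channel fluorescence of bead-bound GFP antibody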); settings: Protein G beads, DSG3-Fc, scFv-GFP binding, at 10 µM, stronger effect = lower value
[14] = inhibitors of fungal efflux pumps CDR1, CDR2, MDR1, pilot screen, validation compound set, multiplex, phenotypic (AID 588506;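 active means efflux inhibition above 0.42, the validation set average plus 4 SD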;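 further: Nile Red retained in cells so higher fluorescence means more efflux inhibition; 0 = negative control wells and 1 = enniatin B 25 µM full block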); settings: S. cerevisiae pump-expressing triplex, Nile Red efflux flow cytometry; at 10 µM; stronger effect = higher value; the pumps come from Candida albicans
[15] = target: ATP-binding cassette sub-family B member 6 (Homo sapiens) (UniProt Q9NP58); assay: ABCB6 transporter inhibitors, pilot screen, K562-ABCB6 cells, flow cytometry, validation set (AID 588550;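 active means inhibition above the screen-wide mean plus 3 SD, about 51%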;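 further: 0% = DMSO wells and 100% = benzethonium chloride 70 µM positive control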); settings: K562-ABCB6 porphyrin accumulation, 1 h, at 10 µM, stronger effect = higher value
[16] = promoters of myeloid differentiation in arrested cells, primary screen, cell-based, GFP/MAC1 double positive, flow cytometry, validation set (AID 588685;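 active means differentiation response of at least 50%, scaled between solvent and reference control, from cells with both markers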;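 further: compound exposure lasts four days before antibody staining and flow analysis; 0% = DMSO wells and 100% = 5 µM fulvestrant positive control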); settings: ER-HoxA9 marrow cells, stronger effect = higher value, normalized: vehicle 0, fulvestrant 100

Chain of Beta-2 adrenergic receptor (Homo sapiens) (P07550 whole entry, looked up): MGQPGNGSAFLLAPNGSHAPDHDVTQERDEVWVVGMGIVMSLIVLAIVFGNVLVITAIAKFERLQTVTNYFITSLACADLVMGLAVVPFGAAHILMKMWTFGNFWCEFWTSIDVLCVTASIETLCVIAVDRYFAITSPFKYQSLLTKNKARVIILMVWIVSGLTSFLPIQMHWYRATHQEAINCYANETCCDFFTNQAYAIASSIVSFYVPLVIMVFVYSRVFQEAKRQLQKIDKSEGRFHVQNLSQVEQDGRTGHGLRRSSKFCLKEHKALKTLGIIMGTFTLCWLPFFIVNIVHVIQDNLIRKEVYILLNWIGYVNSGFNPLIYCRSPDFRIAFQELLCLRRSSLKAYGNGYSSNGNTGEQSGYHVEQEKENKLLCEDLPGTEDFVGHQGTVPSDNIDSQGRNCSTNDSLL
Chain of Beta-adrenergic receptor kinase 1 (Homo sapiens) (P25098 whole entry, looked up): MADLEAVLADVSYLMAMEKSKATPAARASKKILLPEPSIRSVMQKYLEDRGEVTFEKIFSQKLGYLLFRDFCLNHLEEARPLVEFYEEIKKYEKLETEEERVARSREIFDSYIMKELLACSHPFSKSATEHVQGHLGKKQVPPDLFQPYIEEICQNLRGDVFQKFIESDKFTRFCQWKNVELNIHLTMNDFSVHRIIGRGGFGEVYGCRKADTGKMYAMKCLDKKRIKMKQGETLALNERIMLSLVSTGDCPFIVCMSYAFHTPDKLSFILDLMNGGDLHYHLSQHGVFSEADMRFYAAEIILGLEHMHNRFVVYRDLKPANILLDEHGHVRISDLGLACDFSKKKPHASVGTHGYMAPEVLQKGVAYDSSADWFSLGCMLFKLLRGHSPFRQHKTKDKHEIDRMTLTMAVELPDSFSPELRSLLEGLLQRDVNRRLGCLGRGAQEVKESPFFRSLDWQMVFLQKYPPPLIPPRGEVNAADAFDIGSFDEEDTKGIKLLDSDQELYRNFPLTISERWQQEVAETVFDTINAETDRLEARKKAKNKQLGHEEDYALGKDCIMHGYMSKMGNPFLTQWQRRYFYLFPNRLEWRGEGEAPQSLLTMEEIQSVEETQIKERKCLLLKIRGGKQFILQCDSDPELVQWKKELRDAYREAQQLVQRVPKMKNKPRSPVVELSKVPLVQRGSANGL
Chain of Integrin beta-1 (Homo sapiens) + Integrin alpha-4 (Homo sapiens) (P05556 whole entry, looked up): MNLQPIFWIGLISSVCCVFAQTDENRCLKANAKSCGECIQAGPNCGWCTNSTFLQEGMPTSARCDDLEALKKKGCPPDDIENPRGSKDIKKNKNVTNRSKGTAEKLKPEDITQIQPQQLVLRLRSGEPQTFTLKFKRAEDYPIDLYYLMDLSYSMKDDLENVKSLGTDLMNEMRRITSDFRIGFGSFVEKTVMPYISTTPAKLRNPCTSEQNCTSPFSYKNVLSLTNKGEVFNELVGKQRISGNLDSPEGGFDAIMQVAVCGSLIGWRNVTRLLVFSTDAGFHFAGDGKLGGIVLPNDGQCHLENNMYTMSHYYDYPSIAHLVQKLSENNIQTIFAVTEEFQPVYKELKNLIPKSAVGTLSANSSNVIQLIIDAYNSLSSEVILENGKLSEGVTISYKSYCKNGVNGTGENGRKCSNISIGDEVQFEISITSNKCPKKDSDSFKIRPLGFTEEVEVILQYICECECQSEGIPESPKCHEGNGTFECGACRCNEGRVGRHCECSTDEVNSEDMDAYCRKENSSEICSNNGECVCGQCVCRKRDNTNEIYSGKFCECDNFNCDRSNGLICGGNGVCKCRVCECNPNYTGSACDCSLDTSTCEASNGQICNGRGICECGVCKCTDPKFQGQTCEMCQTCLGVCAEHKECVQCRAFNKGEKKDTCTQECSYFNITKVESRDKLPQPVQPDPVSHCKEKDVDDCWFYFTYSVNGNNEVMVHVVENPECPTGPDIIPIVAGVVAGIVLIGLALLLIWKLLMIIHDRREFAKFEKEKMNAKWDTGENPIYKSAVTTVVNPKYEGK
Chain of Integrin beta-1 (Homo sapiens) + Integrin alpha-4 (Homo sapiens) (P13612 whole entry, looked up): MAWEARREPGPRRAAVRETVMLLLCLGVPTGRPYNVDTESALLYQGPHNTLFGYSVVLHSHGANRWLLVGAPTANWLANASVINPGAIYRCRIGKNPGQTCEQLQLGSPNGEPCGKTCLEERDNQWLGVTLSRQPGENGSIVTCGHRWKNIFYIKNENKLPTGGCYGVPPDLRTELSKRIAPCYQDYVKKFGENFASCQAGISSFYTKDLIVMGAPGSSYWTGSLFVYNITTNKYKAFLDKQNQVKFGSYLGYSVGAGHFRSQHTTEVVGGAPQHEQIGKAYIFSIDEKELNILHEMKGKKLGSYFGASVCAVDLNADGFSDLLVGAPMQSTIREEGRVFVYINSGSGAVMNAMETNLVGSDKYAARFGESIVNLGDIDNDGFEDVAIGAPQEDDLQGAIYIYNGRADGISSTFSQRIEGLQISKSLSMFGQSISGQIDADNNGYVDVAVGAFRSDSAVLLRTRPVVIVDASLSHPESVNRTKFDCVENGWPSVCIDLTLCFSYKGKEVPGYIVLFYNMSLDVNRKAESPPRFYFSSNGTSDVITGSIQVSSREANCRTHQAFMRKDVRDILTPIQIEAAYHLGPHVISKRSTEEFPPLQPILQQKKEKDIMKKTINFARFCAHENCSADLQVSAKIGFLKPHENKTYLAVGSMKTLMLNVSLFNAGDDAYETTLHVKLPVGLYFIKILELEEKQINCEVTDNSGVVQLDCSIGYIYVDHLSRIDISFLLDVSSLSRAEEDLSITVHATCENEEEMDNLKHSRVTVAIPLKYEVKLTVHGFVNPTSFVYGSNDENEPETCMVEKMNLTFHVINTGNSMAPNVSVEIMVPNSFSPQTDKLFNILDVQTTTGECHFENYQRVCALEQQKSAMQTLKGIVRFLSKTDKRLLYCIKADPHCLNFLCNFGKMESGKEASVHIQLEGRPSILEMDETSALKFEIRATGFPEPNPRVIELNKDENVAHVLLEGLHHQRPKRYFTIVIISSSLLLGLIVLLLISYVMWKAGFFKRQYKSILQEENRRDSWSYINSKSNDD
Chain of AP-2 complex subunit beta (Homo sapiens) (P63010 whole entry, looked up, the tested form may be a part, one chain of several): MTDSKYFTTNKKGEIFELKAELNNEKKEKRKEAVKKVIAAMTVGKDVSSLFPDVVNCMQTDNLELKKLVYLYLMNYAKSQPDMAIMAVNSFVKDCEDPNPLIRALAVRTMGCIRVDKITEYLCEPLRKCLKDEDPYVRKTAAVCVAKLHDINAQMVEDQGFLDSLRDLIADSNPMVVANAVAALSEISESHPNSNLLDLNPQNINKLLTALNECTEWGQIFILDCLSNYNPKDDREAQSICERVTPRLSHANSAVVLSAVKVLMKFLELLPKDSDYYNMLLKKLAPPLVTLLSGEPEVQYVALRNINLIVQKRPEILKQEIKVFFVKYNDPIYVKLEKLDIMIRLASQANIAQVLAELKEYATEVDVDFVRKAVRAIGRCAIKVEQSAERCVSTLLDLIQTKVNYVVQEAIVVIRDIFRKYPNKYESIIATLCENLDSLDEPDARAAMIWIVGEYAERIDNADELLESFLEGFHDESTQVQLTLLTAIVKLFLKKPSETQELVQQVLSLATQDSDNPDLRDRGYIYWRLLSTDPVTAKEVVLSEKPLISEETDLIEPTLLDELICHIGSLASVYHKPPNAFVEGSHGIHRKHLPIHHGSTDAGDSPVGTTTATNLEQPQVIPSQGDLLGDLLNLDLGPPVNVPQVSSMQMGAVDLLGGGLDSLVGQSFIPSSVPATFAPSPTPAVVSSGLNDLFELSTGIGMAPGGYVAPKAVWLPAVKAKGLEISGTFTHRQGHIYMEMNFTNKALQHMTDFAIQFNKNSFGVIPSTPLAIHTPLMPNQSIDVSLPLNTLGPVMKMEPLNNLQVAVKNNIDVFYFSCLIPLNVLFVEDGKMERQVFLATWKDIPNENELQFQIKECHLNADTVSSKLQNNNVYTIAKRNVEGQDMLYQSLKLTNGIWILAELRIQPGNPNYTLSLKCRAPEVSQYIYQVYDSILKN
Chain of ATP-binding cassette sub-family B member 6 (Homo sapiens) (Q9NP58 whole entry, looked up): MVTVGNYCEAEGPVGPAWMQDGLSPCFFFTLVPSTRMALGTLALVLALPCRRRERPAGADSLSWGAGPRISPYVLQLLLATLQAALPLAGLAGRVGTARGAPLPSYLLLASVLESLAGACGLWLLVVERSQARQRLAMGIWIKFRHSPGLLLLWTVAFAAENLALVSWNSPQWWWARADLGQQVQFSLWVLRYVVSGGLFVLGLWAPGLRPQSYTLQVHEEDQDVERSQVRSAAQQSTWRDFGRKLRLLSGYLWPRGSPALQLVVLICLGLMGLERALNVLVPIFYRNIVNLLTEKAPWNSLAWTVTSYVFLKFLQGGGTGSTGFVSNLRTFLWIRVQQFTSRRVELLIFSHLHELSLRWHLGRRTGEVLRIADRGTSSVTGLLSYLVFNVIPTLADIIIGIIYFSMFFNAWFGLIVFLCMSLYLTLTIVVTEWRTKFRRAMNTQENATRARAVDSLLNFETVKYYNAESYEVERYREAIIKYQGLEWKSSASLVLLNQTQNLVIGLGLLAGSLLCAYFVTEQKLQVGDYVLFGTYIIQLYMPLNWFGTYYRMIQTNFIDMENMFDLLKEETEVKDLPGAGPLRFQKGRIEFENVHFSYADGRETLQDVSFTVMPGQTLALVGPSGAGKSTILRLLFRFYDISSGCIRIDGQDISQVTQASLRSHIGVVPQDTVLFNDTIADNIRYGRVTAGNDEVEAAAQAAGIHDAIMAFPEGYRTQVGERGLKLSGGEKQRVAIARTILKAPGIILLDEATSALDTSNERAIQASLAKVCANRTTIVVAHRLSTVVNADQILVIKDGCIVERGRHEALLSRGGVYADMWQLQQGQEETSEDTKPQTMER

SMILES | percent of DMSO control GFP [1] | GFP response vs DMSO [2] | percent response of DMSO control [3] | GFP response vs DMSO [4] | GFP response, % of DMSO [5] | double positive events [6] [%] | vesicle binding response [6] | inhibition [7] | superoxide response (% of plate) [8] | aptamer binding inhibition [9] | response [10] | inhibition [11] | response [12] | binding (% of control) [13] | efflux inhibition (fraction of control) [14] | inhibition [15] | differentiation response [16]
O=C(COc1cc(O)c2c(=O)c3ccccc3oc2c1)OCc1ccccc1 | 101% (inactive) | 104% (inactive) | 109% (inactive) | 85.5% (inactive) | 97.6% (inactive) | 61 | 152% (inactive) | -3.57% (inactive) | 101% (inactive) | -2% (inactive) | -4.65% (inactive) | -5.28% (inactive) | 4.03% (inactive) | 93.3% (inactive) | -0.01 (inactive) | 0% (inactive) | 12.9% (inactive)
CC1(C)CC(=O)C2=C(C1)c1c(ccc3ccccc13)NC2c1ccco1 (stereo not given) | 98.8% (inactive) | 105% (inactive) | 93.9% (inactive) | 123% (inactive) | 99.5% (inactive) | 57 | 182% (inactive) | -8.62% (inactive) | 107% (inactive) | 6% (inactive) | 14.4% (inactive) | 13.8% (inactive) | 1.12% (inactive) | 104% (inactive) | -0.06 (inactive) | 3% (inactive) | 28% (inactive)
COc1ccccc1C(=O)Nc1cc2cc(Br)ccc2oc1=O | 101% (inactive) | 106% (inactive) | 96% (inactive) | 99.4% (inactive) | 101% (inactive) | 58.5 | 30.4% (inactive) | -4.61% (inactive) | 97.2% (inactive) | 3% (inactive) | 4.22% (inactive) | -7.21% (inactive) | -0.54% (inactive) | 101% (inactive) | -0.47 (inactive) | 12% (inactive) | -5.68% (inactive)
Cn1cc(CN2CCC(C(=O)N3CCCCC3)CC2)c(-c2ccccc2F)n1 | 95.9% (inactive) | 137% (inactive) | 104% (inactive) | 85.8% (inactive) | 94.2% (inactive) | 63.2 | 131% (inactive) | 5.49% (inactive) | 92.8% (inactive) | 4% (inactive) | -5.43% (inactive) | 0.65% (inactive) | -1.21% (inactive) | 104% (inactive) | -0.02 (inactive) | 16% (inactive) | 0% (inactive)
COc1cc2c(cc1OC)CN(Cc1ccc(C)s1)CC2 | 102% (inactive) | 106% (inactive) | 105% (inactive) | 88.1% (inactive) | 98% (inactive) | 64.1 | 349% (inactive) | -13.9% (inactive) | 103% (inactive) | 4% (inactive) | -7.1% (inactive) | 14.8% (inactive) | -3% (inactive) | 101% (inactive) | 0.05 (inactive) | 4% (inactive) | 2.2% (inactive)
COc1ccc(Cc2noc(CN(C)CC3(N4CCOCC4)CCCCC3)n2)cc1OC | 94.3% (inactive) | 99.7% (inactive) | 106% (inactive) | 95.9% (inactive) | 98.3% (inactive) | 60.5 | 80.5% (inactive) | 2.93% (inactive) | 108% (inactive) | 2% (inactive) | 8.59% (inactive) | -7.18% (inactive) | 2.83% (inactive) | 102% (inactive) | 0.22 (inactive) | 36% (inactive) | -10.4% (inactive)
O=C(CN1CC[n+]2c(-c3cccs3)csc21)c1ccc(Br)cc1 | 103% (inactive) | 104% (inactive) | 108% (inactive) | 103% (inactive) | 107% (inactive) | 64 | 142% (inactive) | 1.59% (inactive) | 96.7% (inactive) | 0% (inactive) | 10.7% (inactive) | 14.7% (inactive) | 1.44% (inactive) | 99% (inactive) | -0.085 (inactive) | -9% (inactive) | -7.5% (inactive)
COc1ccc(CCN=CC2=C(O)CC(C)(C)CC2=O)cc1 | 109% (inactive) | 106% (inactive) | 106% (inactive) | 91.4% (inactive) | 102% (inactive) | 62.4 | 6690% (inactive) | -2.53% (inactive) | 91.4% (inactive) | -2% (inactive) | -5.19% (inactive) | -11.8% (inactive) | 2.74% (inactive) | 101% (inactive) | 0.02 (inactive) | 3% (inactive) | 1.22% (inactive)
Cc1nnc(NS(=O)(=O)c2ccc(N)cc2)s1 | 92.4% (inactive) | 126% (inactive) | 92.6% (inactive) | 83.6% (inactive) | 92.8% (inactive) | 61.7 | 123% (inactive) | 19.1% (inactive) | 102% (inactive) | 8% (inactive) | 2.41% (inactive) | 2.68% (inactive) | 0.26% (inactive) | 100% (inactive) | -0.24 (inactive) | 14% (inactive) | 0% (inactive)
CCc1cc(C(N)=S)ccn1 | 99.5% (inactive) | 104% (inactive) | 104% (inactive) | 99.1% (inactive) | 107% (inactive) | 63.7 | 166% (inactive) | 9.63% (inactive) | 97.7% (inactive) | 4% (inactive) | -4.68% (inactive) | 4.47% (inactive) | -4.94% (inactive) | 101% (inactive) | 0.12 (inactive) | 1% (inactive) | -8.96% (inactive)

Reference: PubChem BioAssay
